Assay results: PubChem BioAssay (Tox21)
Inconclusive results are not listed. Active and inactive are the calls of the source. Unless noted, the call rests on the fitted dose curve.

Legend:
[1] = Nuclear factor erythroid 2-related factor 2/antioxidant responsive element (Nrf2/ARE) small molecule agonists: qHTS cell viability counter screen in human keratinocytes (AID 1919968; active means well fitted curve in the direction sought with a large enough effect in the repeat runs; an effect the other way counts as inactive or inconclusive; further: nearly all actives have a fitted effect of over 55% in size; further: potency means the concentration at half of the fitted maximal effect)
How it was run: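 Viability counter-screen: KeratinoSens reporter cells, DMSO-delivered compounds, 23 h at 37 C, CellTiter-Fluor fluorescence.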

[2] = Nuclear factor erythroid 2-related factor 2/antioxidant responsive element (Nrf2/ARE) small molecule agonists: luciferase reporter gene qHTS assay in human keratinocytes (AID 1919969); further: nearly all actives have a fitted effect of over 35% in size; further: potency means the concentration at half of the fitted maximal effect
[3] = biological target: Gonadotropin-releasing hormone receptor (Homo sapiens) (UniProt P30968); assay: Human gonadotropin-releasing hormone receptor (GnRHR) small molecule agonists, calcium flux assay in GnRHR-HEK293 cells (AID 1920063); further: nearly all actives have a fitted effect of over 35% in size
How it was run: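 Tox21-format agonist screen using human GnRHR-expressing HEK293 cells and a fluorescent calcium dye; kinetic 3-min fluorescence reading after compound addition, 15-point concentration series run in triplicate.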

[4] = biological target: KiSS-1 receptor (Homo sapiens) (UniProt Q969F8); assay: Human kisspeptin (KISS1R) small molecule agonists, calcium flux assay in KISS1R-HEK293 cells (AID 1920064; active means well fitted curve in the direction sought with a large enough effect in the repeat runs; an effect the other way counts as inactive or inconclusive)
How it was run: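 Intracellular calcium mobilization in KISS1R-HEK293 cells was recorded by fluorescence (Ex/Em 480/540) for 3 min following compound addition to cells pre-loaded 1 h with calcium dye.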

[5] = G protein-coupled receptor (GPCR) small molecule agonists, calcium flux assay: HEK293 wild type cell line counter screen (AID 1920065)
How it was run: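 In this agonist-mode screen, ATP is the positive control and DMSO the vehicle. Cells grow 18 h before a 1 h dye incubation at 37 C; signal is taken at Ex/Em 480/540 over 3 min.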

[6] = p53 small molecule agonists, cell-based qHTS assay with human liver microsomes: qHTS cell viability counter screen (AID 1963579); further: nearly all actives have a fitted effect of over 45% in size
How it was run: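 Cytotoxicity counter screen: p53RE-bla, 4,000 cells/well; 5 h settle, 37 C/5% CO2; cpd + HLM 0.5 mg/mL + NADPH 0.5 mg/mL (final); 16 h, 37 C; CellTiter-Glo, 30 min RT, luminescence.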

[7] = p53 small molecule agonists, cell-based qHTS assay: qHTS cell viability counter screen (AID 1963581); further: nearly all actives have a fitted effect of over 45% in size
How it was run: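 Compounds are pinned onto HCT-116 p53RE-bla cells and left 16 h at 37 C. Following the reporter FRET read, ATP is quantified by CellTiter-Glo luminescence after 30 min at room temperature.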

[8] = biological target: 5-hydroxytryptamine receptor 2A (Homo sapiens) (UniProt P28223); assay: 5-hydroxytryptamine receptor 2A (HTR2A) small molecule antagonists, cell-based qHTS assay (AID 1963586); further: nearly all actives have a fitted effect of over 45% in size
How it was run: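 Antagonist-mode intracellular calcium assay: DOI (4 nM) added after 5 min compound pre-incubation at room temperature to dye-loaded HTR2A-CHO cells. Fluorescence followed for 3 min, sampled every second.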

[9] = biological target: 5-hydroxytryptamine receptor 2A (Homo sapiens) (UniProt P28223); assay: 5-hydroxytryptamine receptor 2A (HTR2A) small molecule agonists, cell-based qHTS assay (AID 1963587); further: nearly all actives have a fitted effect of over 30% in size
How it was run: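 Kinetic calcium-flux fluorescence (2 min, 1 sec intervals) after compound addition in agonist mode. HTR2A-CHO cells were cultured 18 h, then dye-loaded 1 h at 37 C.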

[10] = biological target: Muscarinic acetylcholine receptor M1 (Homo sapiens) (UniProt P11229); assay: Cholinergic receptor muscarinic 1 (CHRM1) small molecule antagonists, cell-based qHTS assay (AID 1963588); further: nearly all actives have a fitted effect of over 40% in size
How it was run: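 CHRM1-CHO calcium-flux assay, antagonist mode. Cells were seeded 18 h, dye-loaded 1 h at 37 C and given compound for 5 min at RT, then acetylcholine was added at 50nM. FDSS fluorescence was read 3 min; 15 concentrations, three runs.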

[11] = biological target: Muscarinic acetylcholine receptor M1 (Homo sapiens) (UniProt P11229); assay: Cholinergic receptor muscarinic 1 (CHRM1) small molecule agonists, cell-based qHTS assay (AID 1963589); further: nearly all actives have a fitted effect of over 35% in size
How it was run: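 Stable CHRM1-CHO cells (human receptor) were incubated 18 h, dye-loaded for 1 h at 37 C and exposed to test compounds for agonist activity, with calcium-dependent fluorescence followed kinetically.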

[12] = cAMP Responsive Elements (CRE) small molecule agonists, cell-based qHTS assay (AID 1963590)
How it was run: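 FRET-based beta-lactamase readout (LiveBLAzer B/G, 2 h RT) quantified CRE activation in HEK 293T CRE-bla cells after 3 h treatment with DMSO-dissolved compounds.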

[13] = cAMP Responsive Elements (CRE) small molecule antagonists, cell-based qHTS assay (AID 1963591; active means well fitted inhibition curve with a large enough effect in the signal ratio in the repeat runs, not every such curve was filed as active; the % refers to the signal ratio)
How it was run: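 qHTS in CRE-bla HEK 293T cells: compound in DMSO, then 0.25 uM NKH477 (final), 3 h at 37 °C/5% CO2; beta-lactamase FRET read-out after 2 h substrate incubation.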

[14] = biological target: Beta-2 adrenergic receptor (Homo sapiens) (UniProt P07550); assay: Adrenergic beta2 receptor (ADRB2) small molecule antagonists, cell-based qHTS assay (AID 1963592); further: series mostly up to about 92 µM; nearly all actives have a fitted effect of over 50% in size
How it was run: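 Cells (CHO, stable ADRB2 overexpression) incubated 18-20hr at 37C; compounds added from DMSO; agonist mix (1nM isoproterenol, 100uM IBMX, 25uM Ro-20-1724) added; 0.5hr RT; d2-cAMP and anti-cAMP-cryptate added; 1hr RT; 665/615 nm read.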

[15] = biological target: Beta-2 adrenergic receptor (Homo sapiens) (UniProt P07550); assay: Adrenergic beta2 receptor (ADRB2) small molecule agonists, cell-based qHTS assay (AID 1963593);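 further: CHO cells stably overexpressing human ADRB2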
How it was run: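 CHO cells stably over-expressing ADRB2 were plated overnight at 37C, then dosed with compounds plus a stimulation mix containing 100uM IBMX and 25uM Ro-20-1724 for 0.5hr at room temperature. cAMP was measured by HTRF competition, 1hr.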

[16] = biological target: D(2) dopamine receptor (Homo sapiens) (UniProt P14416); assay: Dopamine D2 receptor (DRD2) small molecule antagonists, cell-based qHTS assay (AID 1963595; active means well fitted inhibition curve with a large enough effect in the signal ratio in the repeat runs, with a control signal flat; the % refers to the signal ratio)
How it was run: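 Stable D2 receptor HEK293 line, 24 h after seeding. Compound preincubated 10 min, then quinpirole (12 nM) with forskolin analogue NKH477 (200 nM), 30 min, room temperature. Detection by time-resolved FRET of cAMP.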

[17] = p53 small molecule agonists, cell-based qHTS assay with rat liver microsomes: qHTS cell viability counter screen (AID 1963580); further: nearly all actives have a fitted effect of over 45% in size
How it was run: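 HCT-116 p53RE-bla, 4,000 cells/well, 5 h pre-incubation; cpd + rat liver microsomes 0.5 mg/mL + NADPH 0.5 mg/mL (final); 16 h, 37 C; CellTiter-Glo, 30 min RT; luminescence.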

[18] = biological target: D(2) dopamine receptor (Homo sapiens) (UniProt P14416); assay: Dopamine D2 receptor (DRD2) small molecule agonists, cell-based qHTS assay (AID 1963594); further: nearly all actives have a fitted effect of over 35% in size
How it was run: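 cAMP accumulation in DRD2-HEK293 cells measured by HTRF after 1 h detection; compounds added 10 min before NKH477 (200nM […]) forskolin-analogue stimulation, 30 min at room temperature, with Ro20-1724 present at 0.1 mM final.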
On the % scale 0 is the no-effect control and ±100 the full control effect.

Sequence of 5-hydroxytryptamine receptor 2A (Homo sapiens) (P28223 whole entry, looked up): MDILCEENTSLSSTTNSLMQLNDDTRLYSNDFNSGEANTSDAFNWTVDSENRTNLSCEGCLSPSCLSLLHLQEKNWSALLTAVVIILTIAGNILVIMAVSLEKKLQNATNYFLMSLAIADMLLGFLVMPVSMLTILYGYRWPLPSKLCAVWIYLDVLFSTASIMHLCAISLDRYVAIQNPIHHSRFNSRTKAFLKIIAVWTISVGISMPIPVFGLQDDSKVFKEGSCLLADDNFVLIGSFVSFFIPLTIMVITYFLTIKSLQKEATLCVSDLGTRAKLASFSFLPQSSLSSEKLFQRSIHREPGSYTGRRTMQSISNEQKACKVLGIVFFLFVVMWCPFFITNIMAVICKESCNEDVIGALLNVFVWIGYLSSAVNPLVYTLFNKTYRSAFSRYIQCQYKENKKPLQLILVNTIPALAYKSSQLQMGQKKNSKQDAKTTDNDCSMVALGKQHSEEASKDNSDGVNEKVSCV
Sequence of Beta-2 adrenergic receptor (Homo sapiens) (P07550 whole entry, looked up): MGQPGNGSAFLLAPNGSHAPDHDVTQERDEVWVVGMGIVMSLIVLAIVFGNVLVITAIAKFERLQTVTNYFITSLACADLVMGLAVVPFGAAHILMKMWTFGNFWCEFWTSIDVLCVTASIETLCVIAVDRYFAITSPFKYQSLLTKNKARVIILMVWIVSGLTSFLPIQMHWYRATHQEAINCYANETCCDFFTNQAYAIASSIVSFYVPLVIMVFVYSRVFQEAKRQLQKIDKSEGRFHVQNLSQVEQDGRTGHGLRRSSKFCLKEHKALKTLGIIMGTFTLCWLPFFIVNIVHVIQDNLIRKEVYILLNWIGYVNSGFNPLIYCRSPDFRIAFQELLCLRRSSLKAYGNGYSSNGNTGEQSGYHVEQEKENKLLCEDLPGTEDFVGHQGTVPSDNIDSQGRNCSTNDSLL
Sequence of D(2) dopamine receptor (Homo sapiens) (P14416 whole entry, looked up): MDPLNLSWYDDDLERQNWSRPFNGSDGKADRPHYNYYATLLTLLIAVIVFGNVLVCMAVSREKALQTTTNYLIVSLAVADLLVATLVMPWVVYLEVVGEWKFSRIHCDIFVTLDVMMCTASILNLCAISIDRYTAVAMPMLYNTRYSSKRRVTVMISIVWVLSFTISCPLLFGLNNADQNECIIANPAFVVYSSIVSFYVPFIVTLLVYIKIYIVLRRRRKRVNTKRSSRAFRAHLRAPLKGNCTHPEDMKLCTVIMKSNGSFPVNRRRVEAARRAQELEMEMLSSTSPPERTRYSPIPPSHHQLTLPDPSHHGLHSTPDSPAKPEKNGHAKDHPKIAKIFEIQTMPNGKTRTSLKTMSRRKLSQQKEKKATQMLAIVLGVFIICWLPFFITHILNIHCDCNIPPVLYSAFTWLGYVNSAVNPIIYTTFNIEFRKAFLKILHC
Sequence of KiSS-1 receptor (Homo sapiens) (Q969F8 whole entry, looked up): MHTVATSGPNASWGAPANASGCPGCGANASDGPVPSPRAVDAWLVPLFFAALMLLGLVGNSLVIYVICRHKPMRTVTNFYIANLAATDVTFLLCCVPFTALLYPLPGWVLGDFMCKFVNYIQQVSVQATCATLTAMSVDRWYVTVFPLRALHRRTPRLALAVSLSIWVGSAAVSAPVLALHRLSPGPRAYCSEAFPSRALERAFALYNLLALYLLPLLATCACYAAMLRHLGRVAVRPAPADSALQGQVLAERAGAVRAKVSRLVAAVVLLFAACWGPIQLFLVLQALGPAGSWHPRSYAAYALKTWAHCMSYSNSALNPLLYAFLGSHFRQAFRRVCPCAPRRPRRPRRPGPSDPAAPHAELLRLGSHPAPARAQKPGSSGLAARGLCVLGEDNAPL
Sequence of Muscarinic acetylcholine receptor M1 (Homo sapiens) (P11229 whole entry, looked up): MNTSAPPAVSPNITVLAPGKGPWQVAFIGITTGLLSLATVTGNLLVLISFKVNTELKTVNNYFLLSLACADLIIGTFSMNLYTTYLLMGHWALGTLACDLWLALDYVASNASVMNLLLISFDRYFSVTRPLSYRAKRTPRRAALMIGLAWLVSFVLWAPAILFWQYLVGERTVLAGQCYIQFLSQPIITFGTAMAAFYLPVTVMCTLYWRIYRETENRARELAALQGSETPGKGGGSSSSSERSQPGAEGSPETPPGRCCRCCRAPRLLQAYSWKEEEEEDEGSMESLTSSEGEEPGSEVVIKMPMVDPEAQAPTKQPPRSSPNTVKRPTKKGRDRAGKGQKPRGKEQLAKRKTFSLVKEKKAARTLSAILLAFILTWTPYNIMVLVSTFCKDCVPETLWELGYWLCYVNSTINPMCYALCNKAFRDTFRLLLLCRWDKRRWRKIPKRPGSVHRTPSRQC
Sequence of Gonadotropin-releasing hormone receptor (Homo sapiens) (P30968 whole entry, looked up): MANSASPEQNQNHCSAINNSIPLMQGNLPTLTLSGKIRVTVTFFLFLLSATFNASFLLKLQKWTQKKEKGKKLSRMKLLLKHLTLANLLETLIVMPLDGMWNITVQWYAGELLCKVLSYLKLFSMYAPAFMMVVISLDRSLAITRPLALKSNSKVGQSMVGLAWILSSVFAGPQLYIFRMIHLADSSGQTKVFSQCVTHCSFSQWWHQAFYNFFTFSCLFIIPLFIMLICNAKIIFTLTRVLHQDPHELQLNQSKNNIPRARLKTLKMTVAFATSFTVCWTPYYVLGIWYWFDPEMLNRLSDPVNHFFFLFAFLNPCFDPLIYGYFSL

CC(CN(CCN(CC(C)OCCO)CC(C)OCCO)CC(C)OCCO)OCCO (centres undefined)
inactive: Potency [1] | Potency [2] | Potency [3] | Potency [4] | Potency [5] | Potency [6] | Potency [7] | Potency [8] | Potency [9] | Potency [10] | Potency [11] | Potency [12] | Potency [13] | Potency [14] | Potency [15] | Potency [16]

C=C(C)C(=O)OCCCCCCCCCCCCCCCCCC
inactive: activity change, negative = cytotoxicity [1] 0.16% [at 19 µM] | activity, positive = activation [2] -9.09% [at 19 µM] | activity change [3] 1.34% [at 11.8 µM, stronger effect = higher value] | activation [4] 1.35% [at 15.8 µM] | activation [5] 0.174% [at 11.8 µM] | activity change, negative = cytotoxicity [6] -5.03% [at 13.5 µM] | activity change, negative = cytotoxicity [7] -0.723% [at 13.5 µM] | activity, negative = inhibition [8] -3.48% [at 12.7 µM] | activation [9] -0.137% [at 15.9 µM] | activity, negative = inhibition [10] -12.8% [at 12.6 µM] | activation [11] 0.19% [at 15.8 µM] | activation [12] -2.05% [at 19 µM] | activity change, negative = inhibition [13] -19.6% [at 18.9 µM] | activity change, negative = inhibition [16] -0.773% [at 18.9 µM]

O=C(Nc1cccc(Cl)c1)OCC#CCCl
inactive: Potency [3] | Potency [4] | Potency [5] | Potency [6] | Potency [17] | Potency [9] | Potency [10] | Potency [11] | Potency [14] | Potency [16]
active: Potency [1] 17.2 µM | Potency [2] 12.2 µM

C1CCC2(CCCCO2)OC1
inactive: Potency [1] | Potency [2] | Potency [3] | Potency [4] | Potency [5] | Potency [6] | Potency [7] | Potency [8] | Potency [9] | Potency [10] | Potency [11] | Potency [12] | Potency [13] | Potency [14] | Potency [15] | Potency [18] | Potency [16]

CO[C@@]1(NC(=O)Cc2cccs2)C(=O)N2C(C(=O)O)=C(COC(N)=O)CS[C@@H]21
inactive: Potency [1] | Potency [2] | Potency [3] | Potency [4] | Potency [5] | Potency [6] | Potency [7] | Potency [8] | Potency [9] | Potency [10] | Potency [12] | Potency [13] | Potency [14] | Potency [15] | Potency [18] | Potency [16]

O=Cc1ccccc1Cl
inactive: Potency [1] | Potency [2] | Potency [3] | Potency [4] | Potency [5] | Potency [6] | Potency [7] | Potency [8] | Potency [9] | Potency [10] | Potency [11] | Potency [12] | Potency [13] | Potency [14] | Potency [18] | Potency [16]

CN(C)[C@@H]1C(=O)C(C(N)=O)=C(O)[C@@]2(O)C(=O)C3=C(O)c4c(O)ccc(Cl)c4[C@@H](O)[C@H]3C[C@@H]12
inactive: Potency [1] | Potency [2] | Potency [3] | Potency [4] | Potency [5] | Potency [6] | Potency [17] | Potency [10] | Potency [11] | Potency [14] | Potency [15] | Potency [18] | Potency [16]

Cc1c(O)cccc1O
inactive: Potency [1] | Potency [2] | Potency [3] | Potency [4] | Potency [5] | Potency [6] | Potency [7] | Potency [8] | Potency [9] | Potency [10] | Potency [11] | Potency [12] | Potency [13] | Potency [14] | Potency [15] | Potency [18] | Potency [16]

CCCCOCCOCCOCCOCCO
inactive: Potency [1] | Potency [2] | Potency [3] | Potency [4] | Potency [5] | Potency [6] | Potency [7] | Potency [8] | Potency [9] | Potency [10] | Potency [11] | Potency [12] | Potency [13] | Potency [18] | Potency [16]

CC(=O)CCC1=C(C)CCCC1(C)C
inactive: Potency [1] | Potency [2] | Potency [3] | Potency [4] | Potency [5] | Potency [6] | Potency [7] | Potency [8] | Potency [9] | Potency [10] | Potency [11] | Potency [12] | Potency [13] | Potency [14] | Potency [18] | Potency [16]

CN(C)CC[C@@H](c1ccc(Br)cc1)c1ccccn1
inactive: Potency [1] | Potency [2] | Potency [3] | Potency [4] | Potency [5] | Potency [6] | Potency [17] | Potency [11] | Potency [12] | Potency [13] | Potency [14] | Potency [18] | Potency [16]

N[C@@H]1CONC1=O
inactive: Potency [1] | Potency [2] | Potency [3] | Potency [4] | Potency [5] | Potency [6] | Potency [7] | Potency [9] | Potency [10] | Potency [11] | Potency [12] | Potency [13] | Potency [14] | Potency [15] | Potency [18] | Potency [16]

CN(C)C(C)(C)CO
inactive: Potency [1] | Potency [2] | Potency [3] | Potency [4] | Potency [5] | Potency [6] | Potency [7] | Potency [8] | Potency [9] | Potency [10] | Potency [11] | Potency [12] | Potency [13] | Potency [14] | Potency [15] | Potency [16]

CC(C)c1ccc2ncccc2c1
inactive: Potency [1] | Potency [2] | Potency [3] | Potency [4] | Potency [5] | Potency [6] | Potency [17] | Potency [11] | Potency [12] | Potency [14] | Potency [18] | Potency [16]

O=C(Cl)c1cccc([N+](=O)[O-])c1
inactive: Potency [1] | Potency [2] | Potency [3] | Potency [4] | Potency [5] | Potency [6] | Potency [7] | Potency [8] | Potency [9] | Potency [10] | Potency [11] | Potency [12] | Potency [13] | Potency [14] | Potency [18] | Potency [16]

OCCc1ccncc1
inactive: Potency [1] | Potency [2] | Potency [3] | Potency [4] | Potency [5] | Potency [6] | Potency [17] | Potency [9] | Potency [11] | Potency [12] | Potency [13] | Potency [14] | Potency [15] | Potency [18] | Potency [16]

CC(C)CC(C)(C)C
inactive: Potency [1] | Potency [2] | Potency [3] | Potency [4] | Potency [5] | Potency [6] | Potency [7] | Potency [8] | Potency [9] | Potency [10] | Potency [11] | Potency [14] | Potency [18] | Potency [16]
